“And” between values parts separate entries of the source, which are not always exact repeats. Equal values may be shown once. Hit rate of the full screen: of about 5,500 compounds, about 2,000 (36%) were called active. Inconclusive results (about 18%) are left out. Cut-off read from the data, not from the text of the source: active = normalized growth mostly below about 0.91 (no sharp cut-off); inconclusive = no clear call, values can overlap the other calls; inactive = mostly above about 0.92. This is one part of the list.
Assay: chemical genetic growth profiling, strain panel (AID 1159580);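 note: tested at 20 µM; growth read once vehicle control cultures reached saturation at 30 °C; 1 = growth at the plate median or of vehicle wells; lower values mean less growth of the strain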
Conditions: S. cerevisiae deletion strains, growth OD

Measured: normalized growth

CC(N=C(NC#N)Nc1ccncc1)C(C)(C)C (configuration not stated)
inactive: locus YAL013W, strain DEP1, stronger effect = lower value 1.01 | locus YAL021C, strain ccr4, stronger effect = lower value 0.988 | locus YAL026C, strain drs2, stronger effect = lower value 0.997 | locus YAL030W, strain snc1, stronger effect = lower value 0.988 | locus YAL040C, strain CLN3, stronger effect = lower value 0.983 | locus YBL061C, strain skt5, stronger effect = lower value 0.986 | locus YBR009C, strain hhf1, stronger effect = lower value 1.01 | locus YBR021W, strain FUR4, stronger effect = lower value 1.02 | locus YBR023C, strain chs3, stronger effect = lower value 0.98 | locus YBR171W, strain sec66, stronger effect = lower value 0.958 | locus YBR229C, strain ROT2, stronger effect = lower value 1.01 | locus YBR231C, strain swc5, stronger effect = lower value 0.953 | locus YBR279W, strain paf1, stronger effect = lower value 0.994 | locus YCL011C, strain gbp2, stronger effect = lower value 0.989 | locus YCL016C, strain dcc1, stronger effect = lower value 1.02 | locus YCL029C, strain bik1, stronger effect = lower value 1.04 | locus YCL061C, strain MRC1 (second series), stronger effect = lower value 0.999 | locus YCL061C, strain MRC1, stronger effect = lower value 0.951 | locus YCL069W, strain vba3, stronger effect = lower value 0.989 | locus YCR088W, strain abp1, stronger effect = lower value 0.98 | locus YDL005C, strain med2, stronger effect = lower value 0.988 | locus YDL035C, strain GPR1, stronger effect = lower value 0.999 | locus YDL040C, strain nat1, stronger effect = lower value 0.979 | locus YDL074C, strain BRE1, stronger effect = lower value 1.05 | locus YDL101C, strain DUN1, stronger effect = lower value 1.01 | locus YDL134C, strain PPH21, stronger effect = lower value 1.01 | locus YDL185W, strain tfp1, stronger effect = lower value 1.02 | locus YDL192W, strain arf1, stronger effect = lower value 1.01 | locus YDR001C, strain nth1, stronger effect = lower value 0.963 | locus YDR069C, strain doa4, stronger effect = lower value 0.949 | locus YDR101C, strain arx1, stronger effect = lower value 1.01 | locus YDR137W, strain rgp1, stronger effect = lower value 0.97 | locus YDR150W, strain NUM1, stronger effect = lower value 1.02 and 1 | locus YDR159W, strain sac3, stronger effect = lower value 1.01 | locus YDR162C, strain NBP2, stronger effect = lower value 1.01 | locus YDR195W, strain ref2 0.895 | locus YDR297W, strain sur2, stronger effect = lower value 0.971 | locus YDR318W, strain mcm21, stronger effect = lower value 1.02 | locus YDR334W, strain swr1, stronger effect = lower value 0.949 | locus YDR335W, strain msn5, stronger effect = lower value 0.972 | locus YDR363W, strain ESC2, stronger effect = lower value 0.904 | locus YDR388W, stronger effect = lower value 1.02 | locus YDR392W, strain spt3, stronger effect = lower value 1.04 | locus YDR502C, strain sam2, stronger effect = lower value 1.01 | locus YEL003W, strain gim4, stronger effect = lower value 0.967 | locus YEL037C, strain rad23, stronger effect = lower value 0.998 | locus YEL061C, strain CIN8 (second series), stronger effect = lower value 0.974 | locus YEL061C, strain CIN8, stronger effect = lower value 1.01 | locus YER002W, strain NOP16, stronger effect = lower value 1 | locus YER015W, strain faa2, stronger effect = lower value 0.999 | locus YER016W, strain bim1, stronger effect = lower value 0.986 | locus YER110C, stronger effect = lower value 1.02 | locus YER111C, strain swi4, stronger effect = lower value 0.995 | locus YER155C, strain BEM2 (second series), stronger effect = lower value 0.929 | locus YER155C, strain BEM2, stronger effect = lower value 1 | locus YER167W, strain BCK2, stronger effect = lower value 0.996 | locus YFR010W, strain ubp6, stronger effect = lower value 0.964 | locus YGL078C, strain dbp3, stronger effect = lower value 1.01 | locus YGL086W, strain mad1, stronger effect = lower value 1 | locus YGL167C, strain pmr1, stronger effect = lower value 0.961 | locus YGL173C, strain kem1, stronger effect = lower value 0.97 | locus YGL227W, strain vid30, stronger effect = lower value 0.986 | locus YGL240W, strain doc1, stronger effect = lower value 0.945 | locus YGL248W, strain PDE1, stronger effect = lower value 1 | locus YGL253W, strain hxk2, stronger effect = lower value 1.01 | locus YGR078C, strain PAC10, stronger effect = lower value 1.04 and 0.982 | locus YGR135W, strain pre9, stronger effect = lower value 1.03 | locus YGR229C, strain SMI1, stronger effect = lower value 1.02 | locus YGR252W, strain gcn5, stronger effect = lower value 0.967 | locus YHR013C, strain ard1, stronger effect = lower value 0.985 | locus YHR027C, strain rpn1, stronger effect = lower value 0.979 | locus YHR030C, strain SLT2, stronger effect = lower value 1.01 | locus YHR079C, strain IRE1 (second series), stronger effect = lower value 1.02 | locus YHR094C, strain hxt1, stronger effect = lower value 1.02 | locus YHR129C, strain ARP1, stronger effect = lower value 1 | locus YHR142W, strain chs7, stronger effect = lower value 1.02 | locus YHR200W, strain rpn10, stronger effect = lower value 1.02 | locus YIL066C, strain RNR3, stronger effect = lower value 1.02 | locus YIL073C, strain SPO22, stronger effect = lower value 1.02 | locus YIL125W, strain kgd1, stronger effect = lower value 1.01 | locus YIR030C, strain dcg1, stronger effect = lower value 1.02 | locus YJL092W, strain hpr5, stronger effect = lower value 0.976 | locus YJL095W, strain BCK1 (second series), stronger effect = lower value 0.974 | locus YJL095W, strain BCK1, stronger effect = lower value 1.04 | locus YJL115W, strain asf1, stronger effect = lower value 0.971 | locus YJL129C, strain trk1, stronger effect = lower value 0.979 | locus YJL134W, strain LCB3, stronger effect = lower value 1.01 | locus YJL154C, strain vps35, stronger effect = lower value 0.972 | locus YJL164C, strain tpk1, stronger effect = lower value 1.03 | locus YJL166W, strain qcr8, stronger effect = lower value 0.922 | locus YJL168C, strain set2, stronger effect = lower value 1.02 | locus YJL187C, strain SWE1 (second series), stronger effect = lower value 1.03
